Data on 40 compounds can be found in PubChem BioAssay (Tox21).

Values joined by “and” are separate entries in the source; they are usually repeats but may differ in a detail not shown here. Equal values may be shown once. Records with an inconclusive call do not appear. Active and inactive are the calls of the source. The call rests on the fitted dose curve; in most records, active means well fitted cell-killing curve with a large enough effect in the repeat runs; inconclusive means weak or mixed curves, or effect the other way; inactive means flat fitted curve, though single readings scatter.
On the % scale 0 is the no-effect control and ±100 the full control effect; potency means the concentration at half of the fitted maximal effect.

A short description of this experiment: qHTS assay to identify small molecule antagonists of the constitutive androstane receptor (CAR) signaling pathway - cell viability counter screen (AID 1224837). Further: nearly all actives have a fitted effect of over 45% in size. As to conditions: HepG2-CYP2B6-hCAR viability, CellTiter-Fluor, 23 h, co-treated with 50 nM CITCO; series mostly up to 92.4 µM; activity change, negative = cytotoxicity: at the top concentration. The text has this: National Center for Advancing Translational Sciences [NCATS]
NIH Chemical Genomics Center [NCGC]
U.S. Environmental Protection Agency [EPA]
National Institutes of Environmental Health Sciences [NIEHS]
National Toxicology Program [NTP]
U.S. Food and Drug Administration [FDA]
The constitutive androstane receptor (CAR) is a nuclear receptor which regulates multiple drug metabolizing enzymes (DMEs) and transporters. Activating CAR will generally increase the transcription and subsequent translation of CYP2B6 and CYP3A4. These two DMEs represent about 50% of the drug metabolizing potential in the body. When CAR is deactivated, the metabolizing potential in the body will decrease, subsequently increasing the toxicity in the body or lowering the therapeutic potential of a pro-drug. Recently, there have also been studies performed indicating CARs role in energy metabolism and cancer therapy. Therefore, inhibiting CARs activity could have a potential effect on diabetes and cancer. Identifying environmental toxins and compounds which modulate CAR, through the use of the Tox21 10K compound collection, will be an important step in determining the toxicity and potential therapeutic effects these factors will have on the human body. To differentiate true CAR antagonists from cytotoxic substances, the assay is multiplexed with a cell viability assay.
Tox21 Assay Protocol Summary:
A double-stable (hCAR and CYP2B6-2.2kb) transfected cell line, derived from human hepatoma (HepG2) cells, was utilized for the duration of the quantitative high-throughput screens. The HepG2-CYP2B6-hCAR cells were dispensed at 2500 cells/4 uL/well in 1536-well white solid bottom plates using a Multidrop Combi. After the assay plates were incubated at 37 C/5% CO2 for 4 hrs, 23 nL of compounds at 15 concentrations (from 5-48 columns) or positive control (from 1 to 4 columns) were transferred to the assay plates using a Pintool station. One uL of CITCO (final concentration = 50 nM) was added, using a Flying Reagent Dispenser, inside each well. After a 23 hr incubation period at 37 C/5% CO2, 1 uL of CellTiter-Fluor reagent was added into each well of the assay plates using a Flying Reagent Dispenser. The fluorescence intensity in the plates was then measured using a ViewLux plate reader.
For orientation: qHTS replaces the single test concentration by a dilution series.
As to `CC(=O)CC(C)=O`, the “activity change, negative = cytotoxicity” value is 0.649% (inactive).
As to `C1COC(NC(C2CC2)C2CC2)=N1`, the “activity change, negative = cytotoxicity” value was 6.48% [at 42.5 µM] (inactive).
`CCN(CC)C(=O)Nc1ccc(OCC(O)CNC(C)(C)C)c(C(C)=O)c1` (stereo not given): the “activity change, negative = cytotoxicity” value is 0.176% [at 42.5 µM] (inactive).
Consider `CCOc1ccccc1C(N)=O`, for which the Potency result was “inactive”.
`CCCOC(=O)c1cc(O)c(O)c(O)c1`: the Potency result was “inactive”.
Still for that read-out and setting: the entry for `Cc1ccnc2c1NC(=O)c1cccnc1N2C1CC1` is “inactive”; for `c1ccc2c(c1)-c1cccc3c1c-2cc1ccccc13` it is “inactive”.
`COc1ccc(CCN2CCC(Nc3nc4ccccc4n3Cc3ccc(F)cc3)CC2)cc1`: the Potency is 17.6 µM (active) and 29.8 µM (active).
`NCCO`: the Potency result is “inactive”.
For the compound `C#CC(C)(CC)OC(=O)c1ccccc1C(=O)O` (stereo not given), the “activity change, negative = cytotoxicity” value is 0.887% [at 42.5 µM] (inactive).
Consider `CCC(=O)/C=C/C1C(C)=CCCC1(C)C` (stereo not given), for which the Potency entry is “inactive”.
As to `O=C(Nc1ccccc1SSc1ccccc1NC(=O)c1ccccc1)c1ccccc1`, the Potency was 19.4 µM (active) and 24.3 µM (active).
In the case of `COC(c1ccccc1)(c1ccccc1)[C@H](Oc1nc(C)cc(C)n1)C(=O)O`, the “activity change, negative = cytotoxicity” value is -9.16% [at 42.5 µM] (inactive).
With `CN(C)c1ccc2nc3ccc(=[N+](C)C)cc-3sc2c1`, the Potency was 27.3 µM (active) and 11.9 µM (active).
Consider `COc1ccc(COC(C)=O)cc1`, for which the Potency result is “inactive”.
On to `CO[Si](OC)(OC)c1ccccc1`, for which the “activity change, negative = cytotoxicity” value is -5.62% (inactive).
On the same count and under the same terms, the figure for `CCCCC/C=C/CC1CC(=O)OC1=O` (stereo not given) is -1.25% (inactive); for `CC(C)CCOCc1ccccc1` it is 0.984% (inactive).
For `CN1C(=O)c2ccc([N+](=O)[O-])cc2C1=O`, the “activity change, negative = cytotoxicity” value is 1.13% (inactive).
As for `c1cnc2cc3c(cc2n1)C1CNCC3C1`, the “activity change, negative = cytotoxicity” value is 8.8% [at 42.5 µM] (inactive).
For `c1ccc2c(c1)CCCC2C1=NCCN1` (stereo not given), the “activity change, negative = cytotoxicity” value was 1.86% [at 42.5 µM] (inactive).
Take `O=S(=O)(O)c1ccc2nc(-c3ccccc3)[nH]c2c1`: the Potency entry is “inactive”.
For the compound `COc1cc(C(=S)N2CCOCC2)ccc1O`, the “activity change, negative = cytotoxicity” value is -3.38% [at 42.5 µM] (inactive).
Consider `NC(Cc1ccc(Cl)cc1)C(=O)O` (stereo not given), for which the activity change, negative = cytotoxicity was 6.69% [at 0.349 µM] (inactive).
For the compound `O=C(O)Cn1cnnn1`, the “activity change, negative = cytotoxicity” value was 6.08% [at 42.5 µM] (inactive).
For the compound `CCCCOCCOC(=O)c1ccccc1C(=O)OCCOCCCC`, the Potency entry is “inactive”.
For `CNC1(C)C2CCC(C2)C1(C)C` (stereo not given), the “activity change, negative = cytotoxicity” value is -12.1% [at 42.5 µM] (inactive).
Consider `CC(C(O)c1ccc(O)cc1)N1CCC(Cc2ccccc2)CC1` (stereo not given), for which the “activity change, negative = cytotoxicity” value was -8.4% [at 42.5 µM] (inactive).
Take `NNCCc1ccccc1`: the Potency result was “inactive”.
Regarding `CCCCCCC(O)CCCCCCCCCCC(=O)O` (stereo not given), the Potency result is “inactive”.
Consider `CC(C)(C)NCC(O)c1cc(O)cc(O)c1` (stereo not given), for which the “activity change, negative = cytotoxicity” value was -2.74% [at 42.5 µM] (inactive).
In the case of `C/C=C/c1ccc(OCC)c(O)c1`, the Potency result was “inactive”.
On to `CC(C)(c1ccccc1)c1ccc(Nc2ccc(C(C)(C)c3ccccc3)cc2)cc1`, for which the Potency entry is “inactive”.
In the case of `CCn1cc(C(=O)O)c(=O)c2cc(F)c(N3CCNC(C)C3)c(F)c21` (stereo not given), the “activity change, negative = cytotoxicity” value was -3.04% [at 42.5 µM] (inactive).
Consider `CC(C)(O)CCC(C)(C)O`, for which the “activity change, negative = cytotoxicity” value is 0.0088% (inactive).
Turning to `Cc1cccc([N+](=O)[O-])c1C(=O)O`, the “activity change, negative = cytotoxicity” value is 2.61% (inactive).
Turning to `CC(=O)O[C@]1(C(C)=O)CC[C@H]2[C@@H]3C[C@H](C)C4=CC(=O)CC[C@]4(C)[C@H]3CC[C@@]21C`, the “activity change, negative = cytotoxicity” value was 3.86% [at 42.5 µM] (inactive).
As for `c1ccc2cc3c(ccc4ccccc43)cc2c1`, the Potency result is “inactive”.
`COC(=O)c1cccc(C(=O)OC)c1`: the Potency result was “inactive”.
Consider `CC(C)(C)NC(=O)[C@@H]1CN(Cc2cccnc2)CCN1C[C@@H](O)C[C@@H](Cc1ccccc1)C(=O)N[C@H]1c2ccccc2C[C@H]1O`, for which the Potency entry is “inactive”.
